Results filed as inconclusive are left out. Activity calls are given as the source filed them. Calls come from the whole dose curve; as a rule, active = well fitted curve in the direction sought with a large enough effect; inconclusive = small, poorly fitted or top-dose-only effect, or another doubt; inactive = no such curve, though single readings can be large; an effect the other way counts as inactive or inconclusive.

A short description of assay [1]: qHTS of pediatric cancer cell lines to identify multiple opportunities for drug repurposing: Primary screen for OHS-50 cells (AID 1347103). Note: nearly all actives have a fitted effect of over 40% in size. Note: potency is the fitted concentration of half-maximal effect. A digest of the protocol:
(§1)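 Cells (500-1,000/well) rested 5 h, then received compounds for 48 h; metabolically active cells were measured by CellTiter-Glo luminescence. Final concentrations spanned up to 46 µM (MIPE, 11-point) or 0.59 nM-46 µM (NPC, 8-point) in primary screens, 11-point in follow-ups.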
On the technique in general: qHTS replaces the single test concentration by a dilution series.

The nature of assay [2]: qHTS of pediatric cancer cell lines to identify multiple opportunities for drug repurposing: Primary screen for RD cells (AID 1347104). Note: nearly all actives have a fitted effect of over 55% in size. Note: potency is the fitted concentration of half-maximal effect. The procedure, abridged: (§2)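 Cells seeded at 500-1,000 cells/well in growth media, rested 5 hours at 37 degrees C, 5% CO2, then dosed; MIPE compounds at 11-point (from 0.78 nM) and NPC at 8-point (from 0.59 nM) final concentrations. Viability by CellTiter-Glo luminescence after 48 hours.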

Assay [3] in a line: qHTS of pediatric cancer cell lines to identify multiple opportunities for drug repurposing: Primary screen for MG 63 (6-TG R) cells (AID 1347105). Note: nearly all actives have a fitted effect of over 50% in size. Note: potency is the fitted concentration of half-maximal effect. The procedure, abridged: as §2
Assay [4] is described as follows: qHTS of pediatric cancer cell lines to identify multiple opportunities for drug repurposing: Primary screen for control Hh wild type fibroblast cells (AID 1347106).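 Note: series mostly up to about 46 µM; a drop in luminescence marks cytotoxicity and a rise apparent proliferation; nearly all actives have a fitted effect of over 55% in size.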 A digest of the protocol:
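Cells (500-1,000/well) in growth media were settled 5 h at 37 degrees C, then given compounds for 48 h. Viability was read as CellTiter-Glo luminescence. Primary runs used MIPE at 11 points (0.78 nM-46 µM) and NPC at 8 points (0.59 nM-46 µM); follow-ups used 11 points.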

Assay [5] in a line: qHTS of pediatric cancer cell lines to identify multiple opportunities for drug repurposing: Primary screen for Rh30 cells (AID 1347107). Note: nearly all actives have a fitted effect of over 75% in size. Note: potency is the fitted concentration of half-maximal effect. A digest of the protocol:
as §1

Assay [6] can be described thus: qHTS of pediatric cancer cell lines to identify multiple opportunities for drug repurposing: Primary screen for Rh41 cells (AID 1347108). Note: nearly all actives have a fitted effect of over 70% in size. Note: potency is the fitted concentration of half-maximal effect. A digest of the protocol:
as §2

Assay [7] is described as follows: qHTS of pediatric cancer cell lines to identify multiple opportunities for drug repurposing: Confirmatory screen for NB1643 cells (AID 1347109). Note: nearly all actives have a fitted effect of over 45% in size. Note: potency is the fitted concentration of half-maximal effect. The procedure, abridged: as §1
A short description of assay [8]: qHTS of pediatric cancer cell lines to identify multiple opportunities for drug repurposing: Confirmatory screen for BT-12 cells (AID 1347112). Note: nearly all actives have a fitted effect of over 55% in size. Note: potency is the fitted concentration of half-maximal effect. The procedure, abridged: as §1
The nature of assay [9]: qHTS of pediatric cancer cell lines to identify multiple opportunities for drug repurposing: Confirmatory screen for LAN-5 cells (AID 1347113). Note: nearly all actives have a fitted effect of over 65% in size. Note: potency is the fitted concentration of half-maximal effect. The procedure, abridged: as §1
Assay [10] can be described thus: qHTS of pediatric cancer cell lines to identify multiple opportunities for drug repurposing: Confirmatory screen for NB-EBc1 cells (AID 1347115).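 Note: cells exposed to compound for 48 h before the viability read; nearly all actives have a fitted effect of over 45% in size.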 Note: potency is the fitted concentration of half-maximal effect. The procedure, abridged:
as §1

Assay [11] in a line: qHTS of pediatric cancer cell lines to identify multiple opportunities for drug repurposing: Confirmatory screen for BT-37 cells (AID 1347117). Note: nearly all actives have a fitted effect of over 55% in size. Note: potency is the fitted concentration of half-maximal effect. The procedure, abridged: as §1
Assay [12] can be described thus: qHTS of pediatric cancer cell lines to identify multiple opportunities for drug repurposing: Confirmatory screen for TC32 cells (AID 1347118).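 Note: potency is the fitted concentration of half-maximal effect; cells exposed to compound for 48 h before the read; nearly all actives have a fitted effect of over 65% in size.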 The procedure, abridged:
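qHTS, TC32, 48 h drug treatment, CellTiter-Glo luminescence as a proxy for metabolically active cells; primary top concentration 46 µM (MIPE 11-pt, NPC 8-pt); confirmatory 11-pt.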

Assay [13] is described as follows: qHTS of pediatric cancer cell lines to identify multiple opportunities for drug repurposing: Confirmatory screen for control Hh wild type fibroblast cells (AID 1347121). Note: nearly all actives have a fitted effect of over 70% in size. The procedure, abridged: as §1
The nature of assay [14]: qHTS of pediatric cancer cell lines to identify multiple opportunities for drug repurposing: Confirmatory screen for U-2 OS cells (AID 1347122). Note: nearly all actives have a fitted effect of over 65% in size. Note: potency is the fitted concentration of half-maximal effect. The procedure, abridged:
as §1

Assay [15] is described as follows: qHTS of pediatric cancer cell lines to identify multiple opportunities for drug repurposing: Confirmatory screen for Rh18 cells (AID 1347125). Note: nearly all actives have a fitted effect of over 55% in size. Note: potency is the fitted concentration of half-maximal effect. The procedure, abridged:
as §1

A short description of assay [16]: qHTS of pediatric cancer cell lines to identify multiple opportunities for drug repurposing: Confirmatory screen for A673 cells (AID 1347110).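 Note: cells exposed to compound for 48 h before the viability read; nearly all actives have a fitted effect of over 65% in size.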 Note: potency is the fitted concentration of half-maximal effect. The procedure, abridged:
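Viability was read as ATP luminescence (CellTiter-Glo) after 48 h of compound exposure at 37 C in A673 cells seeded at 500-1,000/well. Titrations reached 46 uM final, with 11 points in the confirmatory screen. Concentration-response curves were fitted directly.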

Assay [17] can be described thus: qHTS of pediatric cancer cell lines to identify multiple opportunities for drug repurposing: Confirmatory screen for DAOY cells (AID 1347114). Note: nearly all actives have a fitted effect of over 65% in size. The procedure, abridged: (§3)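 Viability measured as metabolically active cells via CellTiter-Glo luminescence following 48 hours of compound exposure, 11-point dilutions in confirmatory testing. 500-1,000 cells/well plated 5 hours before dosing; controls were DMSO and 2.3 µM bortezomib.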

Assay [18] can be described thus: qHTS of pediatric cancer cell lines to identify multiple opportunities for drug repurposing: Confirmatory screen for SJ-GBM2 cells (AID 1347116). Note: nearly all actives have a fitted effect of over 60% in size. Note: potency is the fitted concentration of half-maximal effect. A digest of the protocol: as §3
Assay [19] can be described thus: qHTS of pediatric cancer cell lines to identify multiple opportunities for drug repurposing: Confirmatory screen for MG 63 (6-TG R) cells (AID 1347119). Note: nearly all actives have a fitted effect of over 55% in size. Note: potency is the fitted concentration of half-maximal effect. The procedure, abridged: as §1
Assay [20] is described as follows: qHTS of pediatric cancer cell lines to identify multiple opportunities for drug repurposing: Confirmatory screen for RD cells (AID 1347124). Note: potency is the fitted concentration of half-maximal effect. The procedure, abridged: as §1

Regarding `CC1Sc2c(C(=O)O)c(=O)c3cc(F)c(N4CCNCC4)cc3n21` (stereo not drawn), the Potency result in assay [1], in assay [2], in assay [3], in [4], in [5] and in [6] was “inactive” in each case. For the same compound, the Potency result in assay [7], in assay [8], in assay [9], in [10], in assay [11] and in assay [13] was “inactive” each time. Also, the Potency entry in [14] and in assay [15] was “inactive” in each case. Moreover, the Potency in assay [12] is 18.5 µM (active).

For the compound `CCCOC(=O)Cc1ccc(OCC(=O)N(CC)CC)c(OC)c1`, the Potency entry in assay [1], in [2], in [3], in assay [4], in assay [5] and in assay [6] was “inactive” each time.

In the case of `CNC(=O)NC(O)C(Cl)(Cl)Cl` (stereo not drawn), the Potency result in assay [1], in [2], in assay [3], in assay [4] and in [5] was “inactive” each time.

As to `CCCCCCCCC(=O)NCc1ccc(O)c(OC)c1`, the Potency is 0.001 µM (active) in [1] and 5.22 µM (active) in assay [12]. For the same compound, the Potency result in assay [2], in assay [4], in [5], in assay [6], in assay [7] and in assay [16] was “inactive” each time. Also, the Potency result in assay [8], in assay [9], in assay [17], in assay [10], in [18] and in assay [11] was “inactive” in each case. Further, the Potency result in assay [19], in assay [13], in [14], in assay [20] and in [15] was “inactive” each time.

Regarding `C[C@H](N)[C@H](O)c1ccc(O)c(O)c1`, the Potency entry in assay [1], in [2], in [3], in [4] and in assay [5] was “inactive” throughout.

For `CN1C(=O)CN=C(c2ccccc2)c2cc([N+](=O)[O-])ccc21`, the Potency result in assay [1], in assay [2], in assay [3], in assay [5] and in assay [6] was “inactive” each time.

With `O=C(N[C@H]1N=C(c2ccccc2F)c2cccc3c2N(CC3)C1=O)c1cc2ccccc2[nH]1`, the Potency entry in [1], in assay [2], in [3], in assay [4], in assay [5] and in assay [6] was “inactive” in each case.

Consider `CNC(=O)Oc1cccc2ccccc12`, for which the Potency result in assay [1], in [2], in assay [3], in [4] and in assay [5] was “inactive” each time.

Regarding `COc1cc(CC#N)cc(OC)c1OC`, the Potency result in assay [1], in assay [2], in assay [3], in [4], in [5] and in assay [6] was “inactive” in each case.

For `CCCC(C)C1(CC)C(=O)N=C(S)NC1=O` (stereo not drawn), the Potency entry in assay [1], in [2], in [3], in [4], in assay [5] and in [6] was “inactive” throughout.

Consider `C[C@H]1C(=O)O[C@@H]2CCN3CC=C(COC(=O)[C@](C)(O)[C@]1(C)O)[C@H]23`, for which the Potency result in [1], in assay [2], in assay [3], in assay [4], in [5] and in assay [6] was “inactive” each time.

On to `COc1ccc(OC)c(CC(C)N)c1` (stereo not drawn), for which the Potency result in assay [1], in assay [2], in assay [3], in assay [4] and in [5] was “inactive” throughout.

Consider `C[N+]1(C)[C@@H]2CC[C@H]1CC(OC(=O)C(CO)c1ccccc1)C2` (stereo partly drawn), for which the Potency result in assay [1], in assay [2], in [3], in assay [4], in [5] and in assay [6] was “inactive” throughout.

`CC#C[C@]1(O)CC[C@H]2[C@@H]3C[C@H](C)C4=CC(=O)CC[C@]4(C)[C@H]3CC[C@@]21C`: the Potency in assay [1] is 19.5 µM (active). Besides, the Potency result in [2], in assay [3], in [5] and in assay [6] was “inactive” in each case.

On to `CCOC(=O)c1cncn1C(C)c1ccccc1` (stereo not drawn), for which the Potency entry in [1], in assay [2], in assay [3], in [5] and in [6] was “inactive” each time.

With `CN(C)C(=S)SSC(=S)N(C)C`, the Potency in assay [1] was 0.347 µM (active); in [2], 0.188 µM (active); in [3], 0.335 µM (active); in assay [5], 1.68 µM (active); in assay [6] it was 0.211 µM (active); in assay [7], 1.31 µM (active). Moreover, the Potency is 0.329 µM (active) in [16]; 0.185 µM (active) in assay [9]; 0.928 µM (active) in [10]; 8.27 µM (active) in assay [18]; 1.04 µM (active) in [11]; 1.04 µM (active) in assay [12]. Besides, the Potency is 3.69 µM (active) in assay [14], 16.5 µM (active) in assay [20] and 0.585 µM (active) in assay [15]. Moreover, the Potency result in assay [13] was “inactive”.

For the compound `CC(Cc1ccccc1)NCCCCl` (stereo not drawn), the Potency result in assay [1], in assay [2], in assay [3], in [5] and in assay [6] was “inactive” throughout.

On to `OC(O)C(Cl)(Cl)Cl`, for which the Potency result in [1], in [2], in assay [3], in assay [4], in [5] and in assay [6] was “inactive” in each case.

As for `CCOC(=O)NC(O)C(Cl)(Cl)Cl` (stereo not drawn), the Potency result in assay [1], in [2], in [3], in assay [4], in [5] and in assay [6] was “inactive” in each case.

Consider `C[C@@H]1O[C@@H](O[C@@H]2C=C3CC[C@@H]4[C@H](CC[C@]5(C)[C@@H](c6ccc(=O)oc6)CC[C@]45O)[C@@]3(C)CC2)[C@H](O)[C@H](O)[C@H]1O`, for which the Potency in assay [1] is 0.0025 µM (active); in assay [2] it was 0.0015 µM (active); in assay [3], 0.0017 µM (active); in assay [7], 0.0827 µM (active); in [16] it was 0.0585 µM (active); in assay [8], 0.0414 µM (active). Also, the Potency was 0.0585 µM (active) in [9]; 0.0293 µM (active) in assay [10]; 0.0465 µM (active) in assay [18]; 0.0147 µM (active) in assay [11]; 0.0233 µM (active) in assay [12]; 0.0083 µM (active) in [19]. Further, the Potency in assay [20] was 0.0033 µM (active); in [15], 6.57 µM (active). Further, in assay [5], the Potency result is “inactive”.

Values taken from PubChem BioAssay (NCATS).
